In PubChem BioAssay (NCI):
The panel holds about 83,000 compounds, 20% with a hit somewhere; the sample as a whole holds those more often.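 Note: values are percent growth. 100 is the growth of untreated cells, values between 100 and 0 indicate rising inhibition; between -100 and 0 indicates cell death.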 A number with no mark means an inactive call. The source made the active and inactive calls. How the source made its calls: active means growth percent below 10; inactive means the rest.

Assays:
Test in all cases: NCI-60 one-dose screen, 48 h (100 = growth as untreated, 0 = no growth, -100 = all killed)
Conditions in all cases: 10 µM
HT29 colon = system: HT29 colon
SNB-75 CNS = system: SNB-75 CNS
SNB-19 CNS = system: SNB-19 CNS
U251 CNS = system: U251 CNS
PC-3 prostate = system: PC-3 prostate
SK-MEL-5 melanoma = system: SK-MEL-5 melanoma
UACC-62 melanoma = system: UACC-62 melanoma
LOX IMVI melanoma = system: LOX IMVI melanoma
SK-MEL-28 melanoma = system: SK-MEL-28 melanoma
SK-MEL-2 melanoma = system: SK-MEL-2 melanoma
SN12C renal = system: SN12C renal
UO-31 renal = system: UO-31 renal
TK-10 renal = system: TK-10 renal
ACHN renal = system: ACHN renal
CAKI-1 renal = system: CAKI-1 renal
A498 renal = system: A498 renal
CCRF-CEM leukemia = system: CCRF-CEM leukemia
MOLT-4 leukemia = system: MOLT-4 leukemia
SR leukemia = system: SR leukemia

Row | Structure (SMILES) | growth (HT29 colon) | growth (SNB-75 CNS) | growth (SNB-19 CNS) | growth (U251 CNS) | growth (PC-3 prostate) | growth (SK-MEL-5 melanoma) | growth (UACC-62 melanoma) | growth (LOX IMVI melanoma) | growth (SK-MEL-28 melanoma) | growth (SK-MEL-2 melanoma) | growth (SN12C renal) | growth (UO-31 renal) | growth (TK-10 renal) | growth (ACHN renal) | growth (CAKI-1 renal) | growth (A498 renal) | growth (CCRF-CEM leukemia) | growth (MOLT-4 leukemia) | growth (SR leukemia)
1 | COc1ccc(-c2cc(/C=C3\C(=O)Nc4ccc(Cl)cc43)[nH]n2)cc1OC | 93.5% | 64.2% | 90.9% | 95.2% | 88.4% | 73% | 95.9% | 90.5% | 99.3% | 99.5% | 87.1% | 71.1% | 90% | 79.4% | 81.3% | 76% | 72.2% | 57.5% | 55.2%
2 | O=C(CCCCC(=O)Nc1ccc2c(c1)/C(=C/c1ccc[nH]1)C(=O)N2)NO | 68.7% | 47.7% | 83% | 69.3% | 80.1% | 65% | 68.5% | 94.4% | 60.4% | 59.4% | 93.1% | 83.6% | 86% | 101% | 97.8% | 50.8% | 32.4% | 60.8% | 45.4%
3 | COc1cccc(Cn2c(-c3nonc3N)nc3ccccc32)c1 | -5.42% (active) | -16.7% (active) | 53.3% | 18.4% | 11% | 16.8% | 33.9% | 40.9% | 43.7% | -12.2% (active) | 43.8% | 33.2% | 31.7% | 46.6% | 20.5% | -19.3% (active) | 9.82% (active) | 25.6% | -5.32% (active)
4 | CC(=O)N(C)c1ccc(Nc2ccc(Nc3ccc(N(C)C(C)=O)cc3)c3c2C(=O)c2ccccc2C3=O)cc1 | 68.6% | 73.9% | 88.4% | 77.3% | 38.3% | 79% | 88.8% | 55% | 106% | 82.8% | 71.4% | 25.9% | 79% | 64.3% | 30.2% | 110% | 55.7% | 56.8% | 72.6%
5 | CCC(=O)N1C/C(=C/c2ccc(Br)cc2)C(=O)/C(=C/c2ccc(Br)cc2)C1 | -58.9% (active) | 1.74% (active) | -32.7% (active) | -81.4% (active) | -42.8% (active) | -53.8% (active) | -80.3% (active) | -87.7% (active) | -72.4% (active) | -33.8% (active) | -48.8% (active) | -95.9% (active) | -31.2% (active) | -54.9% (active) | -25.9% (active) | -66.4% (active) | -12% (active) | -15.1% (active) | -35.6% (active)
6 | COc1cc(Cl)cc(-c2nn(-c3cccc(NC(=O)c4ccc(N5CCOCC5)c(C(F)(F)F)c4)c3)cc2-c2ccncc2)c1 | 21.2% | 34.9% | 75.5% | 32.3% | 29.1% | 71.5% | 67.8% | 47.3% | 53.2% | 64.9% | 79.8% | 40.7% | 90.6% | 50.1% | 46.7% | 31.5% | 31.7% | 38.3% | 18.4%
7 | COc1cc(-c2cc(/C=C3\C(=O)Nc4ccc(Cl)cc43)[nH]n2)cc(OC)c1OC | 24.2% | -5.13% (active) | 49.9% | 32.1% | -13.2% (active) | -68.8% (active) | -59.6% (active) | 5.85% (active) | -1.56% (active) | -19.1% (active) | 7% (active) | 9.62% (active) | 27.5% | 23.9% | 17.5% | 41.1% | 10.7% | -4.3% (active) | 20.4%
8 | c1ccc(CP(Cc2ccccc2)c2ccccc2)cc1 | 88.2% | 101% | 105% | 93.6% | 86.2% | 99% | 99.3% | 86.8% | 110% | 97% | 100% | 73.8% | 98.6% | 102% | 92.3% | 103% | 89.5% | 92.5% | 82.3%
9 | O=C(Nc1cccc(-n2cc(-c3ccncc3)c(-c3cc(O)cc(Cl)c3)n2)c1)c1cc(C(F)(F)F)cc(C(F)(F)F)c1 | 19.7% | 52.7% | 63.1% | 37.2% | 21.7% | 64.5% | 69.3% | 10.5% | 63.6% | 57.8% | 50.3% | 49.1% | 73% | 37.7% | 58.5% | 40.3% | 26.9% | 19.5% | 3.15% (active)
10 | COc1cc(Cl)cc(-c2nn(-c3cccc(NC(=O)Nc4ccc(Cl)c(Cl)c4)c3)cc2-c2ccncc2)c1 | 7.39% (active) | 16.2% | 17.8% | 3.01% (active) | -5.03% (active) | 3.51% (active) | 4.38% (active) | 9.24% (active) | 23.2% | -32.1% (active) | 15.5% | 0.635% (active) | 19.8% | 9.65% (active) | 7.49% (active) | -9.54% (active) | 5.73% (active) | -16.1% (active) | -18.5% (active)
11 | c1ccc2c(-c3nc(N4CCOCC4)c4c5c(sc4n3)CCCCCC5)cccc2c1 | 101% | 85.2% | 104% | 91% | 95% | 94% | 96.6% | 105% | 105% | 104% | 99.5% | 101% | 116% | 100% | 99.2% | 102% | 96.9% | 97.2% | 94.8%
12 | CCN1CCC(CCOC)(CN2c3ccccc3Sc3ccc(Cl)cc32)C1 (centres undefined) | 7.66% (active) | 47.8% | 70.8% | 40.5% | 35.7% | -49.1% (active) | -46.7% (active) | -5.49% (active) | 58.2% | 88.5% | 59.7% | 8.09% (active) | 64.1% | 47.2% | 46.6% | 56.6% | 30.5% | 22.5% | 40.4%
13 | COc1cc(NC(=O)CCSc2nc3ccc(Cl)cc3c(=O)n2Cc2ccccc2)cc(OC)c1OC | 76.2% | 36.6% | 92.1% | 70.2% | 43.4% | 74.8% | 53.4% | 91.1% | 70.7% | 73.7% | 80% | 74.1% | 109% | 45.9% | 63.7% | 33.5% | 78.1% | 60.6% | 66.5%
14 | COC(=O)C(C(C[N+](=O)[O-])c1ccccc1)=P(c1ccccc1)(c1ccccc1)c1ccccc1 (centres undefined) | 67.7% | 85.3% | 98.4% | 88.3% | 85.4% | 98.5% | 90% | 58.1% | 109% | 89.4% | 100% | 73.1% | 97.2% | 93.9% | 84.3% | 59.8% | 77.1% | 90.3% | 14.6%
15 | CCOC(=O)N1C/C(=C/c2ccc(Cl)cc2)C(=O)/C(=C/c2ccc(Cl)cc2)C1 | -40% (active) | 66% | 77.3% | 12.1% | 49.4% | 88.1% | 67.6% | -56.8% (active) | 105% | 84.7% | 72.2% | 45.2% | 99.5% | 74.7% | 65.5% | 79.7% | 26% | 21.5% | -5.62% (active)
16 | COc1ccc(Nc2ncnc3c2c(SC)nn3-c2ccccc2)cc1 | 87.2% | 65.8% | 91.6% | 84.1% | 70.4% | 94.8% | 86.4% | 92.7% | 99.1% | 86.8% | 83.8% | 77.2% | 117% | 100% | 82.7% | 118% | 98.5% | 88.1% | 84.2%
